For three compounds, AC50 and outcome results are on record in PubChem BioAssay (EPA / NIEHS).

Records with an inconclusive call do not appear. Activity calls are given as the source filed them. How the source made its calls, unless noted: active means hit-call score of the fitted dose curve at least 0.9, where 1 is the maximum; inactive means score below 0.9.

A word on the AC50: it is the midpoint of the concentration-response curve, whichever way the signal moves.

Assay [1] in a line: BSK_LPS_PGE2: BioMAP Diversity Plus: LPS Assay for Prostaglandin E2 (PGE2) Biomarker Activity (AID 2283082). The note with it: primary human HUVEC with PBMC; actives raise or lower the signal. In a few lines: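 HUVEC plus human PBMC co-culture stimulated with LPS; secreted PGE2 quantified by ELISA 24 h after chemical dosing. Activity fitted bidirectionally against DMSO baseline; parallel SRB staining (0.1% SRB after 10% TCA fixation, 560 nm) flags overt cytotoxicity.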

Read-out in assay [2]: Macrophage colony-stimulating factor (MCSF), CSF1 (gene 1435)
As to the kind of experiment: BSK_LPS_MCSF: BioMAP Diversity Plus: LPS Assay for Macrophage colony-stimulating factor (MCSF) Biomarker Activity (AID 2283083). The note with it: primary human HUVEC with PBMC; actives raise or lower the signal. The method in brief:
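HUVEC + PBMC co-culture (human primary), 24 h post-dose; M-CSF by ELISA; gain/loss of signal fitted bidirectionally vs DMSO baseline.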

Read-out in assay [3]: Tissue Factor, F3 (gene 2152)
As to the kind of experiment: BSK_LPS_TissueFactor: BioMAP Diversity Plus: LPS Assay for Tissue Factor Biomarker Activity (AID 2283084). The note with it: primary human HUVEC with PBMC; actives raise or lower the signal. The method in brief: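 HUVEC/PBMC co-culture, LPS-activated; CD142 ELISA read 24 h post-dose; bidirectional curve fit vs DMSO negative control.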

Read-out in assay [4]: Tumor necrosis factor (Homo sapiens) (UniProt P01375)
Kind of assay: BSK_LPS_TNFa: BioMAP Diversity Plus: LPS Assay for Tumour Necrosis Factor alpha (TNFa) Biomarker Activity (AID 2283085). The note with it: primary human HUVEC with PBMC; actives raise or lower the signal. In a few lines:
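Human umbilical vein endothelial cells co-cultured with PBMC and stimulated with LPS. TNFa was measured by ELISA 24 h after chemical dosing, fitted bidirectionally relative to DMSO.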

Read-out in assay [5]: Vascular cell adhesion molecule 1 (VCAM1), VCAM1 (gene 7412)
Kind of assay: BSK_LPS_VCAM1: BioMAP Diversity Plus: LPS Assay for Vascular cell adhesion molecule 1 (VCAM1) Biomarker Activity (AID 2283086). To be noted: primary human HUVEC with PBMC; actives raise or lower the signal. In a few lines:
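Human umbilical vein endothelial cells co-cultured with PBMC and stimulated with LPS; VCAM-1 measured by ELISA 24 h after dosing. Bidirectional curve fitting against DMSO baseline; cytotoxicity tracked in parallel by SRB total-protein staining.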

Read-out in assay [6]: CD38, CD38 (gene 952)
As to the kind of experiment: BSK_SAg_CD38: BioMAP Diversity Plus: SAg Assay for CD38 Biomarker Activity (AID 2283087). To be noted: primary human HUVEC with PBMC; actives raise or lower the signal. In a few lines:
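Human HUVEC plus PBMC co-culture stimulated with superantigen; CD38 measured by ELISA 24 h after chemical dosing. Fluorescence read-out, bidirectional fit against DMSO; cytotoxicity tracked in parallel by SRB and Alamar Blue.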

Read-out in assay [7]: CD40, CD40 (gene 958)
Kind of assay: BSK_SAg_CD40: BioMAP Diversity Plus: SAg Assay for CD40 Biomarker Activity (AID 2283088). To be noted: primary human HUVEC with PBMC; actives raise or lower the signal. The method in brief: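 HUVEC/PBMC co-culture, 24 h post-dose; CD40 by ELISA, fluorescence intensity; bidirectional fit vs DMSO negative control.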

Read-out in assay [8]: CD69, CD69 (gene 969)
As to the kind of experiment: BSK_SAg_CD69: BioMAP Diversity Plus: SAg Assay for CD69 Biomarker Activity (AID 2283089).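 On AC50: cell surface CD69 protein quantified by ELISA with fluorescence detection.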 The note with it: primary human HUVEC with PBMC; actives raise or lower the signal. The method in brief: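 Values derive from bidirectional fitting relative to DMSO vehicle. Cells: umbilical vein endothelium plus peripheral blood mononuclear cells, treated 24 h before fluorescent ELISA for CD69.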

Read-out in assay [9]: Monocyte Chemoattractant Protein-1 (MCP1), CCL2 (gene 6347)
Kind of assay: BSK_SAg_MCP1: BioMAP Diversity Plus: SAg Assay for Monocyte Chemoattractant Protein-1 (MCP1) Biomarker Activity (AID 2283090). To be noted: primary human HUVEC with PBMC; actives raise or lower the signal. The method in brief:
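MCP-1 levels in the endothelial–PBMC SAg co-culture were quantified by ELISA at 24 h post-dosing; both increases and decreases versus DMSO scored. Cytotoxicity monitored by SRB total protein in parallel cultures.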

Read-out in assay [10]: E-selectin (Homo sapiens) (UniProt P16581)
As to the kind of experiment: BSK_SAg_Eselectin: BioMAP Diversity Plus: SAg Assay for Eselectin Biomarker Activity (AID 2283091). The note with it: primary human HUVEC with PBMC; actives raise or lower the signal. In a few lines:
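E-selectin ELISA readout at 24 h post-dosing in human umbilical vein endothelial cell/PBMC co-culture; gain or loss of signal fitted relative to DMSO baseline.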

Read-out in assay [11]: Monokine induced gamma interferon (MIG), CXCL9 (gene 4283)
As to the kind of experiment: BSK_SAg_MIG: BioMAP Diversity Plus: SAg Assay for Monokine induced gamma interferon (MIG) Biomarker Activity (AID 2283092). To be noted: primary human HUVEC with PBMC; actives raise or lower the signal. In a few lines:
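Values reflect bidirectional fitting of ELISA-measured MIG against DMSO vehicle, taken 24 h after dosing of a co-culture of human umbilical vein endothelial cells and peripheral blood mononuclear cells.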

A short description of assay [12]: BSK_SAg_PBMCCytotoxicity: PBMC Cytotoxicity Assessment in the BioMAP Diversity Plus: SAg Assay (AID 2283093).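 Further: PBMC viability measured as Alamar Blue reduction fluorescence at 546/580 nm; fitted both ways against DMSO so a hit may be loss or gain of signal.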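 On AC50: PBMC superantigen activated with SEB plus TSST-1 one hour after compound addition.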 The note with it: primary human HUVEC with PBMC. In a few lines:
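Human umbilical vein endothelial cells co-cultured with PBMC; PBMC (75,000/well) pre-treated with compound 1 h, then activated with SEB and TSST-1 (20 ng/mL final each) for 90 h. Alamar Blue added 6 h, fluorescence 546/580 nm; bidirectional fit versus DMSO.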

Read-out in assay [13]: Interleukin-8 (IL8), CXCL8 (gene 3576)
Kind of assay: BSK_SAg_IL8: BioMAP Diversity Plus: SAg Assay for Interleukin-8 (IL8) Biomarker Activity (AID 2283094). The note with it: primary human HUVEC with PBMC; actives raise or lower the signal. In a few lines: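 Human umbilical vein endothelial cells co-cultured with PBMC, stimulated with superantigen; IL-8 measured by ELISA 24 h after chemical dosing. Bidirectional fitting versus DMSO; SRB staining in parallel cultures tracks cytotoxicity.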

A short description of assay [14]: BSK_SAg_Proliferation: Cell Proliferation Assessment in the BioMAP Diversity Plus: SAg Assay (AID 2283095). The note with it: primary human HUVEC with PBMC. In a few lines:
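Human umbilical vein endothelial cells co-cultured with PBMC; sulforhodamine B total-protein staining (0.1% SRB after 10% TCA fixation, absorbance 560 nm) at 96 h in sub-confluent culture. Fitted bidirectionally against DMSO.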

The nature of assay [15]: BSK_SAg_SRB: Viability Assessment in the BioMAP Diversity Plus: SAg Assay (AID 2283096).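 Further: cells read one day after compound addition; hits may be either gain or loss of signal compared with DMSO.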 To be noted: primary human HUVEC with PBMC. In a few lines: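 Endothelial/PBMC primary human co-culture; compound 24 h; fix 10% TCA, stain 0.1% SRB, A560; protein content as cytotoxicity proxy; bidirectional curve fit, DMSO = baseline.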
Assay [16] concerns the target human CYP1A2, CYP1A2 (gene 1544) (UniProt P05177). Kind of assay: NVS_ADME_hCYP1A2: NovaScreen (NVS) CYP450-related Enzyme Activity (ADME) Assay for human CYP1A2 (AID 2283102; active means hit-call score of the fitted dose curve at least 0.9, where 1 is the maximum;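 further: potency for inhibition since loss of fluorescence marks reduced CYP1A2 activity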). The method in brief: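 Fluorescence-intensity enzyme activity read-out, taken 0.5 h post-dosing, using insect-cell-derived recombinant CYP1A2 and specific fluorescent substrate. Acetonitrile served as negative control/baseline. Single-concentration duplicate screen at 10 uM, then concentration-response follow-up.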

In assay [17] the target is human CYP2A6, CYP2A6 (gene 1548) (UniProt P11509). Kind of assay: NVS_ADME_hCYP2A6: NovaScreen (NVS) CYP450-related Enzyme Activity (ADME) Assay for human CYP2A6 (AID 2283099; active means hit-call score of the fitted dose curve at least 0.9, where 1 is the maximum). The method in brief:
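Insect-cell-expressed human CYP2A6 enzyme activity measured by fluorescence intensity 0.5 hour post-dosing. Compounds screened at 10 uM in duplicate, then hits tested singly in concentration series (max 20 uM); acetonitrile baseline.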

Tumor necrosis factor (Homo sapiens), sequence (P01375 whole entry, looked up): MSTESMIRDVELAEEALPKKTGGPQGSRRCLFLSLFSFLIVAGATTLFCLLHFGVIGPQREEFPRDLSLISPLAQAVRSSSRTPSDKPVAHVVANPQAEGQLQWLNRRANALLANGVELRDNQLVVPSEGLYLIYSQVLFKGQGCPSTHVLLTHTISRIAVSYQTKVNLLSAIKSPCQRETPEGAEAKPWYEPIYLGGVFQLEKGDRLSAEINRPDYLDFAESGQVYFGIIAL
E-selectin (Homo sapiens), sequence (P16581 whole entry, looked up): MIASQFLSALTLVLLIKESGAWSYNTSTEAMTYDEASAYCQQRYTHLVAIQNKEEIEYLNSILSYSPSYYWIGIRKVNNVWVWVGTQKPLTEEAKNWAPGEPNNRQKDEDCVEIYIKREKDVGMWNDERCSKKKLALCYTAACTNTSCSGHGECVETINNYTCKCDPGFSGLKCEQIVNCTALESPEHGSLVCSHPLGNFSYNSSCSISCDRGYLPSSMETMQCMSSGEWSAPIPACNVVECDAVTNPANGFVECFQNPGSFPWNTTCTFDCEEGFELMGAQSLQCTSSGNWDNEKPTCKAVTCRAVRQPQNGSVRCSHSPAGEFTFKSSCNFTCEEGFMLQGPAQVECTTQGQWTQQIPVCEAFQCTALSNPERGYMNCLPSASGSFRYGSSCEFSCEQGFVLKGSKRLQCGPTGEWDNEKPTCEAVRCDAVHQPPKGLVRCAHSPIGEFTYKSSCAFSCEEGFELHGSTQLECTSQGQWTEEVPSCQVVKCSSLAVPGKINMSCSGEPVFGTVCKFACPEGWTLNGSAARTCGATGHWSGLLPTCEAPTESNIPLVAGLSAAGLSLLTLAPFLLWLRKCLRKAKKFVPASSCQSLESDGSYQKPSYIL
human CYP1A2, CYP1A2 (gene 1544), sequence (P05177 whole entry, looked up): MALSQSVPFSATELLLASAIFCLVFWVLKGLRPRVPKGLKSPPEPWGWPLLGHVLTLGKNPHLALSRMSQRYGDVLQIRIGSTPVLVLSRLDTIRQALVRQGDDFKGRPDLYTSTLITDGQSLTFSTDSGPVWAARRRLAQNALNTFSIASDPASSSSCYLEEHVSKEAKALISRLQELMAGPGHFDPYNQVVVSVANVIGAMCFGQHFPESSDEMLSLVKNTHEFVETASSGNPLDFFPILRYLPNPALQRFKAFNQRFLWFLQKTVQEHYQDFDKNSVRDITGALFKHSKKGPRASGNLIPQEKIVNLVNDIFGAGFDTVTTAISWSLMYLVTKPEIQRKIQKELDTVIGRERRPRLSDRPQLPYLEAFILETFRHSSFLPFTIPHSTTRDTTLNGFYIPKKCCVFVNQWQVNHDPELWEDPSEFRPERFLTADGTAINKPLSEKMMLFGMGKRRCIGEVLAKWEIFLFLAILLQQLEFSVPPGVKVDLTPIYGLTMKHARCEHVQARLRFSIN
human CYP2A6, CYP2A6 (gene 1548), sequence (P11509 whole entry, looked up): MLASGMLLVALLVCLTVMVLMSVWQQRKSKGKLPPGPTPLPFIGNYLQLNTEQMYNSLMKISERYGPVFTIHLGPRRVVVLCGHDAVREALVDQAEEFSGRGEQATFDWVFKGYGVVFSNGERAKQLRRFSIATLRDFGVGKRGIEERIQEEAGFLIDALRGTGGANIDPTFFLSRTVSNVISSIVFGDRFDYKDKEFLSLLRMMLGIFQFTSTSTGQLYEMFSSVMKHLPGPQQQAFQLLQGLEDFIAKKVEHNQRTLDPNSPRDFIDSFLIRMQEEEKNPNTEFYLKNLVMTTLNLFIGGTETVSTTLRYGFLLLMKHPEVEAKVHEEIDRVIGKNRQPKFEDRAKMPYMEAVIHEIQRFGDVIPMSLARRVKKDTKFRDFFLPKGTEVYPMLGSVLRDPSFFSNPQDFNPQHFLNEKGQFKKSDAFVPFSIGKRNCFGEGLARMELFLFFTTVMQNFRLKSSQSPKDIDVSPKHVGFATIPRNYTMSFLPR

In the case of `CC(C)COC(=O)c1ccccc1C(=O)OCC(C)C`, the AC50 was 9.78 µM (active) in assay [1]; 20 µM (active) in assay [5]; 20 µM (active) in [8]; 20 µM (active) in [10]; 37 µM (active) in [12]; 30.3 µM (active) in [14]. For the same compound, the AC50 in [16] was 7.52 µM (active). For the same compound, the outcome in [2], in assay [3], in assay [4], in [6], in [7] and in assay [9] was inactive. The result in [11], in assay [13] and in assay [15] was inactive.

In the case of `CN(C)C(=O)Nc1ccc(Cl)cc1`, the result in [1], in assay [2], in assay [3], in [4], in assay [5] and in assay [6] was inactive. In addition, the outcome in [7], in assay [8], in assay [9], in [10], in assay [11] and in assay [12] was inactive. Also, the result in [13] and in [15] was inactive. The AC50 was 20 µM (active) in assay [14] and 6.62 µM (active) in [16].

For the compound `CC(C)(OOC(C)(C)c1ccccc1)c1ccccc1`, the result in assay [1], in [3] and in assay [17] was inactive. The AC50 was 32.5 µM (active) in assay [2]; 31.7 µM (active) in [4]; 30.7 µM (active) in [5]; 33.5 µM (active) in assay [6]; 31 µM (active) in [7]; 31.6 µM (active) in [8]. The half-maximal activity concentration (AC50) in assay [9] is 33 µM (active); in assay [10], 37 µM (active); in [11], 31.3 µM (active); in assay [12], 27 µM (active); in assay [13], 30.2 µM (active); in [14], 16.4 µM (active). Besides, the AC50 in assay [15] was 32.7 µM (active).
